36 molecules from PubChem BioAssay (NCATS) can be followed below.

Results filed as inconclusive are left out. The source made the active and inactive calls. Calls follow the shape of the dose curve; as a rule, active = well fitted inhibition curve with a large enough effect; inconclusive = small, poorly fitted or top-dose-only effect; inactive = flat fitted curve, though single readings scatter.
% is scaled to controls: 0 for no effect and ±100 for the full control effect; potency is read from the fitted curve at half-maximal effect.

The test system of one test is HEK293. Briefly: Cytotoxic Profiling of Annotated Libraries Using Quantitative High-Throughput Screening (AID 1296008). Also: nearly all actives have a fitted effect of over 60% in size. The note with it: Five cell lines viability, CellTiter-Glo ATP luminescence, 48-72 h; max response: active compounds read low. In outline: (§1)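 Cells exposed to compounds for 48 or 72 hr at 37 degrees Celsius. Viability read as ATP-coupled luminescence with CellTiter-Glo after 10 min at room temperature.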
(In general: Cellular ATP, detected with luciferase, serves as a proxy for viable cell number.)
As for `CC(=O)Oc1ccc(C)cc1`, the max response is -1.12% (inactive).

For the molecule `CC(C)(C)NC[C@H](O)COc1nsnc1N1CCOCC1`, the max response was 1.26% (inactive).

`Cc1ncc(CO)c(C=O)c1O`: the max response was -65.4% (inactive).

In the case of `CN(C)CCN1C(=O)c2ccccc2N(C)c2ccccc21`, the max response is -1.88% (inactive).

Consider `CC[C@]12CCCN3CCc4c(n(c5ccccc45)C(=O)C1)[C@@H]32`, for which the Potency is 7.5 µM (active).

As to `COc1cc(C)nc(-n2nc(C)cc2OC)n1`, the max response is -7.38% (inactive).

For `O=C1C(O)=C(O)C(=O)C(O)=C1O`, the molecule was classed as inactive.

For the molecule `CCCCCCCCCCCCSCCOCCO`, the max response is -0.323% (inactive).

As to `COc1ccc(C(=O)c2ccccc2)c(O)c1`, the result was inactive.

Consider `OC[C@H]1O[C@@H]2O[C@H]3[C@H](O)[C@@H](O)[C@@H](O[C@H]4[C@H](O)[C@@H](O)[C@@H](O[C@H]5[C@H](O)[C@@H](O)[C@@H](O[C@H]6[C@H](O)[C@@H](O)[C@@H](O[C@H]7[C@H](O)[C@@H](O)[C@@H](O[C@H]8[C@H](O)[C@@H](O)[C@@H](O[C@H]1[C@H](O)[C@H]2O)O[C@@H]8CO)O[C@@H]7CO)O[C@@H]6CO)O[C@@H]5CO)O[C@@H]4CO)O[C@@H]3CO`, for which the molecule was called inactive.

For `C#C[C@]1(OC(C)=O)CC[C@H]2[C@@H]3CCC4=C/C(=N/O)CC[C@@H]4[C@H]3CC[C@@]21CC`, the Potency is 13.3 µM (active).

`CCOC(=O)c1c(N)sc2c1CCN(Cc1ccccc1)C2`: the Potency was 11.9 µM (active).

As to `CCCCCCCC/C=C\CCCCCCCCN`, the max response is -3.13% (inactive).

As to `N#CCC(=O)NN`, the max response was 3.14% (inactive).

As for `C#C[C@]1(O)CC[C@H]2[C@@H]3CCC4=CC(=O)CC[C@@H]4[C@H]3CC[C@@]21CC`, the max response is -17.9% (inactive).

For `CN1CCC(OC(c2ccccc2)c2ccccc2)CC1`, the max response is -17.7% (inactive).

Turning to `CCN[C@@H]1C[C@H](N)[C@@H](OC2OC(CN)=CCC2N)[C@H](O)[C@H]1O[C@H]1OC[C@](C)(O)[C@H](NC)[C@H]1O` (some centres not stated), the outcome was inactive.

Regarding `O=C(c1ccc(F)cc1)C1CCN(CCn2c(=S)[nH]c3ccccc3c2=O)CC1`, the max response was -98.9% (inactive).

As for `CC(=O)N[C@@H](CCC(=O)O)C(=O)O`, the max response was -7.38% (inactive).

Consider `CCCc1ncc(C[n+]2ccccc2C)c(N)n1`, for which the max response is -18.1% (inactive).

On to `COc1cc(O)c(C(=O)c2ccccc2)cc1S(=O)(=O)O`, for which the max response is -6.68% (inactive).

Take `CCN(CC)CCOC(=O)C1(c2ccccc2)CCCC1`: the molecule was classed as inactive.

For the molecule `CCC(Cc1c(I)cc(I)c(N)c1I)C(=O)O` (configuration not stated), the call was inactive.

As to `OC[C@H]1O[C@@H](Oc2ccc(O)cc2)[C@H](O)[C@@H](O)[C@@H]1O`, the max response is -74.1% (inactive).

With `Cc1cccc(C)c1NC(=O)CN1CCCCCC1`, the max response is 2.2% (inactive).

Turning to `Nc1ccc(S(=O)(=O)NCc2ccccc2)cc1`, the max response was 3.66% (inactive).

Take `CN1CCc2cccc3c2[C@H]1Cc1ccc(O)c(O)c1-3`: the Potency was 23.7 µM (active).

For `CCN(CC)CCOc1ccc2c(c1)C(=O)c1cc(OCCN(CC)CC)ccc1-2`, the Potency was 7.5 µM (active).

For the molecule `CCc1oc2ccccc2c1C(=O)c1cc(I)c(O)c(I)c1`, the max response was -23.3% (inactive).

As to `CCCCCN=C(N)N/N=C/c1c[nH]c2ccc(OC)cc12`, the Potency is 8.41 µM (active).

In the case of `O=C(O)CCNC(=O)c1ccccc1`, the molecule was called inactive.

`CCCCC(CC)COC(=O)/C=C/c1ccc(OC)cc1` (configuration not stated): the max response is -2.18% (inactive).

Take `COc1cc(NS(=O)(=O)c2ccc(N)cc2)ncn1`: the max response was -0.739% (inactive).

Consider `C[C@]12CCC(=O)C=C1C=C[C@@H]1[C@@H]2CC[C@@]2(C)[C@H]1CC[C@@]21CCC(=O)O1`, for which the Potency is 9.44 µM (active).

For `Cc1ccc2c(Br)cc(Br)c(O)c2n1`, the Potency was 8.41 µM (active).

As to `C=C[C@@]1(C)CC(=O)[C@]2(O)[C@@]3(C)[C@@H](O)CCC(C)(C)[C@@H]3[C@H](O)[C@H](OC(C)=O)[C@@]2(C)O1`, the max response was -3.5% (inactive).

A further test relates to HaCat. The test is described as above. The note with it: Five cell lines viability, CellTiter-Glo ATP luminescence, 48-72 h; max response: active compounds read low. Put shortly:
as §1
With `CC[C@]12CCCN3CCc4c(n(c5ccccc45)C(=O)C1)[C@@H]32`, the max response was -22.7% (inactive).

Take `CCCCCCCCCCCCSCCOCCO`: the max response was 0.693% (inactive).

Take `C#C[C@]1(OC(C)=O)CC[C@H]2[C@@H]3CCC4=C/C(=N/O)CC[C@@H]4[C@H]3CC[C@@]21CC`: the max response was 2.29% (inactive).

Regarding `N#CCC(=O)NN`, the molecule was called inactive.

As for `COc1cc(O)c(C(=O)c2ccccc2)cc1S(=O)(=O)O`, the max response was -4.69% (inactive).

As for `CCc1oc2ccccc2c1C(=O)c1cc(I)c(O)c(I)c1`, the max response is -7.93% (inactive).

In the next test the test system is KB-3-1. The description is as above. The note with it: Five cell lines viability, CellTiter-Glo ATP luminescence, 48-72 h; max response: active compounds read low. In outline: as §1
Take `CC(=O)Oc1ccc(C)cc1`: the max response was 5.93% (inactive).

For the molecule `CC(C)(C)NC[C@H](O)COc1nsnc1N1CCOCC1`, the max response was 0.822% (inactive).

As for `Cc1ncc(CO)c(C=O)c1O`, the max response was 3.7% (inactive).

With `CN(C)CCN1C(=O)c2ccccc2N(C)c2ccccc21`, the max response was 3.06% (inactive).

Consider `COc1cc(C)nc(-n2nc(C)cc2OC)n1`, for which the max response is 4.41% (inactive).

Consider `O=C1C(O)=C(O)C(=O)C(O)=C1O`, for which the max response is -3.2% (inactive).

In the case of `COc1ccc(C(=O)c2ccccc2)c(O)c1`, the max response was -18.9% (inactive).

Take `OC[C@H]1O[C@@H]2O[C@H]3[C@H](O)[C@@H](O)[C@@H](O[C@H]4[C@H](O)[C@@H](O)[C@@H](O[C@H]5[C@H](O)[C@@H](O)[C@@H](O[C@H]6[C@H](O)[C@@H](O)[C@@H](O[C@H]7[C@H](O)[C@@H](O)[C@@H](O[C@H]8[C@H](O)[C@@H](O)[C@@H](O[C@H]1[C@H](O)[C@H]2O)O[C@@H]8CO)O[C@@H]7CO)O[C@@H]6CO)O[C@@H]5CO)O[C@@H]4CO)O[C@@H]3CO`: the max response is 3.96% (inactive).

Turning to `CCOC(=O)c1c(N)sc2c1CCN(Cc1ccccc1)C2`, the max response was -15.4% (inactive).

`CCCCCCCC/C=C\CCCCCCCCN`: the max response is -6.06% (inactive).

For `C#C[C@]1(O)CC[C@H]2[C@@H]3CCC4=CC(=O)CC[C@@H]4[C@H]3CC[C@@]21CC`, the max response is -1.4% (inactive).

In the case of `CN1CCC(OC(c2ccccc2)c2ccccc2)CC1`, the max response was -12.2% (inactive).

As to `CCN[C@@H]1C[C@H](N)[C@@H](OC2OC(CN)=CCC2N)[C@H](O)[C@H]1O[C@H]1OC[C@](C)(O)[C@H](NC)[C@H]1O` (some centres not stated), the max response was 17.1% (inactive).

Turning to `O=C(c1ccc(F)cc1)C1CCN(CCn2c(=S)[nH]c3ccccc3c2=O)CC1`, the max response is 8.09% (inactive).

As for `CC(=O)N[C@@H](CCC(=O)O)C(=O)O`, the max response is -11.1% (inactive).

Turning to `CCCc1ncc(C[n+]2ccccc2C)c(N)n1`, the max response is 2.61% (inactive).

Take `CCN(CC)CCOC(=O)C1(c2ccccc2)CCCC1`: the max response was 1.37% (inactive).

For the molecule `CCC(Cc1c(I)cc(I)c(N)c1I)C(=O)O` (configuration not stated), the max response is -8.27% (inactive).

`OC[C@H]1O[C@@H](Oc2ccc(O)cc2)[C@H](O)[C@@H](O)[C@@H]1O`: the max response is 3.33% (inactive).

Regarding `Cc1cccc(C)c1NC(=O)CN1CCCCCC1`, the max response is 2.19% (inactive).

Regarding `Nc1ccc(S(=O)(=O)NCc2ccccc2)cc1`, the max response is -2.49% (inactive).

On to `CN1CCc2cccc3c2[C@H]1Cc1ccc(O)c(O)c1-3`, for which the max response was 10.6% (inactive).

Consider `CCN(CC)CCOc1ccc2c(c1)C(=O)c1cc(OCCN(CC)CC)ccc1-2`, for which the max response was 41.3% (inactive).

Regarding `CCCCCN=C(N)N/N=C/c1c[nH]c2ccc(OC)cc12`, the max response is 1.55% (inactive).

Take `O=C(O)CCNC(=O)c1ccccc1`: the max response was -6.01% (inactive).

Consider `CCCCC(CC)COC(=O)/C=C/c1ccc(OC)cc1` (configuration not stated), for which the max response was 15% (inactive).

Turning to `COc1cc(NS(=O)(=O)c2ccc(N)cc2)ncn1`, the max response is -8.34% (inactive).

As to `C[C@]12CCC(=O)C=C1C=C[C@@H]1[C@@H]2CC[C@@]2(C)[C@H]1CC[C@@]21CCC(=O)O1`, the max response was -4.54% (inactive).

As for `Cc1ccc2c(Br)cc(Br)c(O)c2n1`, the max response is 8.29% (inactive).

As to `C=C[C@@]1(C)CC(=O)[C@]2(O)[C@@]3(C)[C@@H](O)CCC(C)(C)[C@@H]3[C@H](O)[C@H](OC(C)=O)[C@@]2(C)O1`, the max response is -4.04% (inactive).
